Only some compounds are listed: those with a hit (about 2.2% of all), similar ones and a draw of the others.
aSyn UTR inh: MLPCN primary screen, SNCA 5' untranslated region; alpha-synuclein 5'UTR reporter, inhibitor activity; inhibition, % (tested at 7.5 µM); hit rate 0.82% among 300,000; AID 1813; in the data active means inhibition above about 60%;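 further: H4 neuroglioblastoma cells stably carrying SNCA 5'UTR luciferase fusion; 0% = DMSO wells and 100% = positive control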
KLF5 inhibitor: inhibitors of KLF5 expression | inhibition, % at 5 µM | AID 1700 | hit rate 0.23% among 290,000 | DLD-1 KLF5 promoter-luciferase reporter, luminescence;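 active means inhibition above a per-plate limit of that plate's mean compound inhibition plus 3 SD, cut at about 60% in these data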;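 further: 0% = DMSO wells and 100% = LY294002 at 200 µM; higher means less KLF5 promoter-driven luciferase light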
IEC-6 cytotox: IEC-6 cytotoxicity, counter-screen for KLF5 inhibitors. luminescence viability. inhibition, % at 5 µM. hit rate 0.78% among 290,000. AID 1825; in the data active means inhibition above about 22%;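 further: 0% = plate median of test compound wells and 100% = cytotoxic reference compound wells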
Ba/F3 V617F tox: loss of viability in JAK2V617F-driven Ba/F3 cells. hit rate 1.1% among 220,000. AID 1446. inhibition, % at 5.6 µM. Ba/F3 EpoR-JAK2V617F viability, ATP luminescence;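 active means inhibition above the campaign mean plus 3 SD over all tested compounds, cut at about 24% in these data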;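 further: cytokine-independent growth of Ba/F3 cells driven by EpoR plus mutant JAK2; 0% = DMSO-treated cells and 100% = JAK inhibitor I control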
BaF3 tox: parental Ba/F3 viability inhibition as JAK2V617F counter-screen; inhibition, % at 5.6 µM; hit rate 1.1% among 220,000; CellTiter-Glo ATP luminescence;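 active means inhibition above a per-campaign cutoff, the mean inhibition of all tested compounds plus 3 SD, cut at about 27% in these data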;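 further: 0% = DMSO wells and 100% = JAK Inhibitor I control wells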
APP 5UTR inh: APP translation inhibition. hit rate 0.82% among 190,000. AID 1285. inhibition, % at 2 µM. SH-SY5Y APP 5'UTR-luciferase reporter, luminescence;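 active means inhibition above a set limit, derived from the sample mean plus 3 SD, cut at about 45% in these data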
BaF3 tox 2: parental Ba/F3 viability inhibition for JAK2V617F counter-screen. hit rate 31% among 580. inhibition, % at 5.6 µM. CellTiter-Glo luminescence; cells kept alive by added IL-3. shares compounds with Ba/F3 V617F tox;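 active means cell growth inhibition above the hit limit set in the earlier mutant JAK2 cell screen, cut at about 27% in these data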;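 further: plate controls were DMSO-treated cells for no effect and JAK Inhibitor I control wells for full effect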
JAK2V617F conf: Ba/F3 EpoR-JAK2V617F viability loss, confirmation | shares compounds with Ba/F3 V617F tox | CellTiter-Glo luminescence | inhibition, % at 5.6 µM | hit rate 66% among 580 | AID 1521;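 active means mean inhibition above the hit cutoff derived in the earlier primary screen, cut at about 25% in these data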;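 further: 0% = DMSO-treated cells and 100% = JAK inhibitor I control wells; higher means lower luminescence from reduced cell ATP and viability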
Numbers without * were called inactive; x = not tested or not shown.

SMILES	aSyn UTR inh	KLF5 inhibitor	IEC-6 cytotox	Ba/F3 V617F tox	BaF3 tox	APP 5UTR inh	BaF3 tox 2	JAK2V617F conf
CCOC(=O)N1CCN(c2cc(=O)n(-c3ccc(C)cc3)c(=O)[nH]2)CC1	3	-37	-4	-1	5	-8	x	x
Cc1nc([N+](=O)[O-])c(Br)n1CC(=O)c1ccc2ccccc2c1	-24	-3	3	44*	6	-2	-3	77*
CCCNC(=O)c1nnsc1S(=O)c1ccc(Cl)cc1 (stereo not given)	-54	5	14	55*	-3	94*	42*	99*
O=c1[nH]c2ccc(N/C(=N/S(=O)(=O)c3ccccc3)c3ccccc3)cc2[nH]1	1	-25	-4	29*	3	1	-2	1
CCc1nc(N=C(N)N)nc2ccccc12	-12	-46	3	28*	17	-13	13	53*
CC(=O)Nc1ccc(NC(=O)C2CCN(C(=O)C3CC(=O)N(c4ccc(C)cc4)C3)CC2)cc1 (stereo not given)	6	-5	-2	x	x	x	x	x
O=C(C[N+]1(CC#Cc2ccccc2)CCOCC1)c1ccc(Cl)cc1	-15	1	9	6	5	-27	x	x
O=[N+]([O-])c1ccccc1N/N=C/c1cccc(O)c1O	-104	-94	-10	62*	-1	x	51*	96*
COc1ccc(-c2cc(N)n(S(=O)(=O)c3c(F)c(F)c(F)c(F)c3F)n2)cc1OC	-38	20	8	45*	23	-16	93*	93*
CCCCn1c(=N)n(CC(O)COc2ccc(C)cc2)c2ccccc21 (stereo not given)	1	-2	7	65*	16	11	5	48*
Cc1ccc(C)c(NC(=O)CSc2ncnc3nc[nH]c23)c1	23	-23	1	3	5	-12	x	x
O=C(NCC1CCCO1)c1cccc(N2C(=O)C3C4C=CC(C4)C3C2=O)c1 (stereo not given)	-12	-12	-6	96*	1	-4	-6	-5
CC(C)C[C@H](N)c1nnc(S(=O)(=O)Cc2cccc(F)c2)o1	-25	-21	-4	-3	1	-5	x	x
COc1ccccc1C(=O)Nc1ccc2c(c1)nc(CCNC(C)=O)n2C	-73	-53	-1	3	6	-63	x	x
Cc1ccc(/C=[N+](\[O-])c2ccc(N(C)C)cc2)c2nsnc12	2	-51	5	47*	5	61*	-1	-3
O=C(CSc1nc2ncc(Cl)cc2[nH]1)c1ccc2c(c1)OCO2	-34	-7	19	88*	-3	x	-5	-10
Cc1ccc(/C=N/NC(=O)C(=O)N/N=C/c2ccc(C)o2)o1	13	-44	-2	45*	0	7	-6	-12
O=C(NCC(=O)N(c1cccnc1)C(C(=O)NC1CCCCC1)c1ccccc1F)c1ccco1 (stereo not given)	16	3	11	x	x	x	x	x
CCC/C(=N\NC(=O)c1cccc(C)c1)c1ccccc1	-5	1	-1	-1	1	-1	x	x
Nc1nn(-c2ccccc2)c(N)c1N=Nc1ccccc1F	-98	-118	24*	36*	24	-181	36*	69*
O=S1(=O)C=C(Sc2nc3cc(Cl)ccc3o2)c2ccccc21	55	-10	-4	44*	7	40	107*	99*
Oc1ccc(-c2csc(Nc3ncccn3)n2)cc1O	-178	-162	2	37*	8	31	28*	91*
CCOc1ccc(CCNC(=O)Cc2ccc(NC(=O)C3=C(C)OCCS3)cc2)cc1	-56	-31	3	x	x	x	x	x
O=C(Cc1ccccc1)Nc1scc(-c2ccccc2)c1C(=O)N1CCOCC1	18	18	-3	4	9	4	x	x
CCOc1cc(N2CCOCC2)c(OCC)cc1NC(=O)COc1ncnc2ccccc12	24	-34	2	0	3	17	x	x
SMILES	aSyn UTR inh	KLF5 inhibitor	IEC-6 cytotox	Ba/F3 V617F tox	BaF3 tox	APP 5UTR inh	BaF3 tox 2	JAK2V617F conf
O=c1oc2ccccc2c(Nc2cccc3ccccc23)c1[N+](=O)[O-]	18	20	10	0	6	1	x	x
CCOc1ccc(-n2c(C)cc(/C=N/NC(=O)C(N)=O)c2C)cc1	16	-4	-2	0	6	6	x	x
Cc1ccc(C(CNC(=O)c2ccco2)N2CCN(C)CC2)cc1 (stereo not given)	-10	x	x	x	x	x	x	x
O=C(c1ccc(Cl)cc1)N1CCN(CCc2ccccn2)CC1	12	-19	-1	x	x	x	x	x
Cc1c(C#N)sc2nc(-c3ccccc3)nc(N3CCCC3)c12	10	14	7	95*	-1	10	-5	-2
COc1ccc(C(=O)OCC(=O)NCc2ccccc2)c(OC)c1OC	8	-28	-4	103*	5	-22	-5	-4
Nc1c(N=Nc2ccccc2F)c(=O)[nH]n1-c1ccccc1	-125	-42	5	4	7	-61	x	x
Cc1ccc(NC(=S)N2CCN(C3CCCCC3)CC2)cc1	-20	-13	-7	61*	7	-6	24	40*
Cc1c(C(=O)NCC2CCCO2)oc2c(Cl)cccc12 (stereo not given)	7	x	x	x	x	x	x	x
Cc1ccc(Cn2ccsc2=NC(=O)COC(=O)c2ccc(NC(=O)CC#N)cc2)cc1	2	x	x	x	x	x	x	x
O=C(CCl)N(c1ccccc1)C1CCCCC1	110*	-20	4	9	3	1	x	x
COc1cccc(F)c1C(C[N+](=O)[O-])c1c(N)n(C)c(=O)n(C)c1=O (stereo not given)	-19	7	9	63*	6	x	2	92*
COc1ccc(/C=C/c2ccc3c(Br)ccc(O)c3n2)cc1	-151	-95	6	x	x	x	x	x
COc1ccc(C(=O)/C=C/Nc2ccc(S(=O)(=O)Nc3cccc(C(C)=O)c3)cc2)cc1	-12	5	-1	31*	14	6	8	30*
COc1ccc(Nc2ccc3c(c2)=NC2(CCCCC2)[N+]=3[O-])cc1	-87	-28	9	44*	2	49*	19	100*
c1ccc2c(c1)SCc1nnc(-c3ccncc3)n1-2	12	-9	4	-3	3	x	x	x
CCOC(=O)c1ccc(NC(=S)NCCC2=CCCCC2)cc1	4	5	3	81*	-3	12	-5	-14
COc1ccc(CCNS(=O)(=O)c2cc(C(=O)O)c(Cl)cc2Cl)cc1	-8	-17	-4	-2	4	-14	x	x
CC1=CC(C)(C)Nc2ccc(OC(=O)c3ccco3)cc21	13	-12	-4	43*	0	37	37*	83*
CCO[C@H]1OC(C(=O)NCc2nc3ccccc3[nH]2)=C[C@@H](c2ccc(Br)cc2)[C@@H]1CCCO	-4	x	x	x	x	x	x	x
CCC(C)(C)NC(=O)CN(C(=O)CCC(=O)Nc1nccs1)c1ccc(C)cc1	0	-38	-2	x	x	x	x	x
